In the library only some 11% were active in any assay of this set; here they are far more common.
IMPase Li cell: IMPase inhibition in cells with lithium potentiation | CHO-M1 cells, IP1 TR-FRET (IP-One), carbachol + lithium | Potency, µM (titrated, usually from 59.4 µM), for the others: at the top dose activity, negative = IMPase inhibition, actives largely listed as inhibitors | 210,000 compounds, 0.35% hits | AID 1457; active = well fitted inhibition curve with a large enough effect; inconclusive = small, poorly fitted or top-dose-only effect; inactive = no such curve, though single readings can be large or run the other way;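 also: IP1 builds up when IMPase is blocked and the TR-FRET signal falls; potency is read from the fitted curve at half-maximal effect; plate controls were basal vehicle for no effect and high inhibitor control for full effect; nearly all actives have a fitted effect of over 50% in size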
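CHO cells stably expressing M1 receptor (2000/well, cultured 16–30 h) treated 30 min at 37C with compound plus low lithium. Cytosolic IP1 by TR-FRET (665/620 ratio and 620 channel) after 10 min lysis; AC50 by Hill fit.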
PNC inhibitor: inhibitors of perinucleolar compartment assembly; activity change (PNC), negative = inhibition, % at 10 µM; 140,000 compounds, 3.1% hits; PC3M PTB-GFP, PNC prevalence imaging, 16 h; hits give low values;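 active = readout at or below -70, meaning at least 70% loss of cells showing the perinucleolar compartment, a nuclear body marking cancer cells; inconclusive = readout between -30 and a set limit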;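 also: plate controls were DMSO wells for no effect and camptothecin positive control wells for full effect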
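PC3M cells stably expressing PTB-GFP, 750–1000 cells/well, treated 16 h at 37 °C with compound (23 nl of library stock), in duplicate. After paraformaldehyde fixation and Hoechst stain, imaged at 20x; PNC prevalence scored by image analysis.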
HPGD block: inhibitors of human 15-hydroxyprostaglandin dehydrogenase (HPGD); P15428; purified HPGD, NADH fluorescence kinetic, PGE2 substrate; Potency, µM, inactives show at the highest dose activity change, negative = inhibition, actives largely listed as inhibitors; 150,000 compounds, 4.3% hits; AID 894; also: potency is read from the fitted curve at half-maximal effect
Target sequence (P15428 whole entry, looked up): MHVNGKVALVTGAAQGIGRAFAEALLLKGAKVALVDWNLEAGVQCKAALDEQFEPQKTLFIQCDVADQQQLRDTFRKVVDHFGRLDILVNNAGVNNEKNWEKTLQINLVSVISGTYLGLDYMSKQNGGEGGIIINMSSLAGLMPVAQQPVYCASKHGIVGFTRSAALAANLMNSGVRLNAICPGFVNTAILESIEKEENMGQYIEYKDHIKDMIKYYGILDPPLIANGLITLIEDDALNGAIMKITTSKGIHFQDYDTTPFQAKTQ
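NADH formation kinetics: reaction with 30 uM PGE2 and 1 mM NAD+ (final), 20 nM enzyme, Tris-HCl pH 8 with Tween 20, after 15 min compound preincubation at room temperature. Fluorescence change, last versus first of five reads.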
IMPase cell inh: cell-permeable inhibitors of inositol monophosphatase (IMPase). P97697. CHO-M1 cells, IP1 accumulation, HTRF TR-FRET ratio. inhibition (IP1 accumulation), % at 46.1 µM. 120,000 tested, under 10 active; active = well fitted curve in the direction sought with a large enough effect in the signal ratio, not every such curve was filed as active; inconclusive = small, poorly fitted or top-dose-only effect, or a change in a side signal; inactive = no such curve, though single readings can be large or run the other way; the % refers to the signal ratio;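 also: cells stimulated with carbachol in lithium chloride buffer; plate controls were DMSO basal wells for no effect and reference inhibitor wells for full effect; higher means more IMPase inhibition seen as more IP1 and lower FRET ratio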
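Measured: the HTRF emission ratio (665/620 nm) plus the 620 nm donor channel, each fitted to the Hill equation to give AC50. Cells were CHO-M1 given compounds up to 46 uM and a 30 min carbachol stimulation at 37C.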
ALDH1A1 inh: ALDH1A1 (human) enzyme inhibition; Potency, µM (doses to about 75.3 µM), inactives show top-dose activity, negative = inhibition, most hits filed as inhibitors; P00352; 220,000 compounds, 7.3% hits; AID 1030; Purified ALDH1A1, NADH fluorescence, propionaldehyde substrate;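 also: potency is read from the fitted curve at half-maximal effect; plate controls were no enzyme wells and a reference inhibitor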
Target sequence (P00352 whole entry, looked up): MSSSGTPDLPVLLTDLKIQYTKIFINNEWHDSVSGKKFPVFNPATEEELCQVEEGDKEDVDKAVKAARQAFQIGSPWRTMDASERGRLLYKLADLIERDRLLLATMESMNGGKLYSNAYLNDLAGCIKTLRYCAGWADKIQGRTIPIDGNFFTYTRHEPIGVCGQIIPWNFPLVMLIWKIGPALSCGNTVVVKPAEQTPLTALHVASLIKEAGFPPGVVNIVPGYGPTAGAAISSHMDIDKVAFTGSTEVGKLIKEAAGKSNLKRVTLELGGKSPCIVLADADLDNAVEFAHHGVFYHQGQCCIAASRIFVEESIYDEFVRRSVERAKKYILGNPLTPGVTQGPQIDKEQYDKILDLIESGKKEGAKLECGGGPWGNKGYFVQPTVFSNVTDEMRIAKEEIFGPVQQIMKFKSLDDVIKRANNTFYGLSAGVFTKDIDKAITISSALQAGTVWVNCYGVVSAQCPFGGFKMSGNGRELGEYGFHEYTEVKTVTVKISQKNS
* = called active by the depositor; ? = inconclusive; nt = not tested or not shown; [ ] = remark or other dose. Unless noted, calls follow the shape of the dose curve; as a rule, active = well fitted inhibition curve with a large enough effect (not every such curve was filed as active); inconclusive = small, poorly fitted or top-dose-only effect, or another doubt; inactive = no such curve, though single readings can be large or run the other way. Unless noted, % is scaled to controls: 0 for no effect and ±100 for the full control effect.

SMILES	IMPase Li cell	PNC inhibitor	HPGD block	IMPase cell inh	ALDH1A1 inh
Cc1cc(C)cc(OCc2nnc(SCC(=O)OC(C)C)o2)c1	16%[38.3 µM]	11	-22%	-6	-3%
C=C1C(CCl)(CCl)C2(Cl)C(Cl)C(Cl)C1(Cl)C2(Cl)Cl (centres undefined)	25%	nt	-19%	nt	14µM*
O=C1OC(c2ccccc2)=C/C1=C/N1CCCCC1	20%[38.3 µM]	19	?	0	10µM*
O=c1c2cc([N+](=O)[O-])ccc2nc(CN2CCN(c3ccccn3)CC2)n1-c1ccccc1F	2%	nt	nt	nt	14µM*
O=C(NC(=S)Nc1ccccc1)c1csnn1	-2%[38.3 µM]	?	-29%	-2	7.9µM*
O=C1/C(=C/c2ccccn2)SC(=S)N1N1CCOCC1	nt	nt	nt	nt	4.5µM*
O=C(O)CSc1ccc(N=C=S)cc1	-5%	nt	-4%	nt	-7%[13.5 µM]
COc1ccc(C(=O)COC(=O)CNC(=O)C2CCCCC2)c(OC)c1	8%[38.3 µM]	-16	25µM*	-11	?
COc1cccc(CNC(=O)C(=O)NCC2CCCO2)c1 (centres undefined)	1%	0	-4%	?	-10%
CC1CCC2C(=O)N3C(CCC(C)[C@H]3c3ccccc3Br)C(=O)N2C1c1ccccc1Br (some centres undefined)	nt	nt	nt	nt	-4%[13.5 µM]
c1nc(N2CCOCC2)c2cc(-c3ccoc3)ccc2n1	5%	nt	nt	nt	22µM*
CCCCC(=O)Nc1nnc(C)s1	-5%[38.3 µM]	56	1%	-5	11%
c1ccc2c(N3CCNCC3)nc(-c3ccoc3)nc2c1	2%	nt	-7%	nt	-3%
COC(=O)[C@@H]1C(c2c(OC)cc(OC)cc2OC)=NO[C@H]1C(=O)OC	-6%	25	-3%	nt	7%
CCN1C(C)=C(C(=O)OC)C(c2ccccc2)N2C(=O)[C@](O)(C(=O)OC)CC(C#N)=C12 (some centres undefined)	nt	nt	nt	nt	4%[13.5 µM]
CCOc1ccc(-c2noc(CCCC(N)=O)n2)cc1OC	10%[38.3 µM]	26	-16%	12	-8%
Cc1cccc(N(Cc2cc3ccccc3[nH]c2=O)C(=O)c2ccco2)c1C	11%[38.3 µM]	?	-27%	-1	13µM*
Cc1ccc(S(=O)(=O)NCCCCCC(=O)Nc2ccccc2C)cc1	-2%	40	-1%	nt	4µM*
COCc1cc(C)nc(SCC(=O)N2CCC(C)CC2)c1C#N	-1%[38.3 µM]	2	-16%	3	7.9µM*
CCn1ncc(C2=NOC(C(=O)Nc3cccc(C(C)=O)c3)C2)c1C (centres undefined)	20%[38.3 µM]	-26	-6%	-2	6%
COc1cccc(C(=O)NCC(=O)N/N=C/c2cccs2)c1	3%	1	-12%	-9	2%
COCCn1c(=O)c(-c2ccc(F)cc2)nc2cnc(N3CCOCC3)nc21	2%	nt	nt	nt	?
O=[N+]([O-])c1cccc(-c2ccc(/C=N/n3c(-c4ccccc4)n[nH]c3=S)o2)c1	-8%	?	?	-1	0%
CN=C(NC)SC1CC(=O)N(c2ccccc2)C1=O (centres undefined)	2%[38.3 µM]	-18	4%	-1	10%
O=c1[nH]nc(SCCS(=O)(=O)c2ccc(F)cc2)n1-c1ccc2c(c1)OCCO2	nt	nt	nt	nt	20µM*
SMILES	IMPase Li cell	PNC inhibitor	HPGD block	IMPase cell inh	ALDH1A1 inh
Cc1cc(C)c(O)c(N)c1	14%	nt	nt	nt	25µM*
CCOc1ccccc1N(CC(=O)Nc1ccc2c(c1)OCCO2)S(C)(=O)=O	6%[38.3 µM]	-125*	-9%	-8	6%
COc1cc(C2C(C(=O)c3ccco3)=C(O)C(=O)N2c2cc(C)on2)cc(Br)c1O (centres undefined)	3%[38.3 µM]	2	2%	-3	3%
O=c1[nH]nc(Cc2ccc(Cl)cc2Cl)c2ccccc12	36%[38.3 µM]	-9	-13%	5	1%
Cc1ccc(S(=O)(=O)CC(=O)N(C)C)cc1	0%	-100*	-5%	-6	5%
CC1(C)C(c2ccco2)=[N+]([O-])C2(CCCCC2=O)N1O (centres undefined)	16%	255	-13%	-9	-9%
CCN(CC)S(=O)(=O)c1ccc(-n2cnnn2)c(C)c1	-5%[38.3 µM]	-4	-5%	8	?
N#Cc1c(Nc2ccc(F)cc2)sc(C(=O)c2ccc(F)cc2)c1N	3%[38.3 µM]	2	?	7	22µM*
Brc1ccccc1OCCCN1CCOCC1	0%	-100*	-13%	8	-9%
C#CCOCCOCCOCCNc1nc(N2CCN(C(=O)[C@H](Cc3cc4ccccc4[nH]3)n3cc([C@@H](N)C(C)CC)nn3)CC2)nc(N2CCN(C(=O)[C@H](Cc3cc4ccccc4[nH]3)n3cc([C@@H](N)CC(C)C)nn3)CC2)n1 (some centres undefined)	0%	nt	nt	nt	-2%
C=C(C)COc1ccc(-c2n[nH]c(C)c2-c2ccc(OC)cc2)c(O)c1	11%[38.3 µM]	52	-23%	2	?
CN(C)CCCc1c2ccccc2nc2ccc(Cl)cc12	22%	nt	-8%	nt	5%[13.5 µM]
CCOc1ccc2nc(C)cc(C(=O)O)c2c1	-5%[38.3 µM]	-5	?	6	?
Cc1noc(C)c1CSc1nc2ccccc2n1CCc1ccccc1	22%[38.3 µM]	-1	-28%	3	28µM*
Cc1cccc(NC(=O)/C(=C\c2ccc([N+](=O)[O-])o2)NC(=O)c2ccc(Cl)cc2)c1	8%	-23	-28%	-4	4.5µM*
CN=C1S/C(=C\c2cc(C)n(-c3ccccc3F)c2C)C(=O)N1C	26%	22	22µM*	18	18µM*
CCc1nc(SCc2cccnc2)[nH]c(=O)c1C	5%[38.3 µM]	?	25µM*	2	13%
CCO[C@H](c1cc(OC)cc([N+](=O)[O-])c1OC)[C@H](C)/C=C\CC(=O)OC	nt	nt	nt	nt	2%[13.5 µM]
COC(=O)C1=C(O)/C(=C\c2cc(C)n(-c3ccccc3C)c2C)N=C1C	43%[38.3 µM]	?	-20%	12	?
NC(=O)NC(=O)CSc1nc(C2CCCCC2)n(-c2ccccc2)n1	0%	45	-8%	nt	7%
O=S(=O)(c1ccccc1)N1C2CCC1CC(O)(c1cccnc1)C2 (centres undefined)	4%[38.3 µM]	15	-14%	0	13µM*
Cn1nnnc1SCC(=O)c1ccco1	-5%[38.3 µM]	2	-9%	10	40µM*
O=C(O)c1ccccc1OP(=O)(O)O	-3%	nt	?	-2[20.6 µM]	?
COc1ccc(/C=C/C(=O)NCC(=O)N/N=C(/CCC(=O)O)c2ccccc2)cc1	nt	nt	nt	nt	3%
CCN(CC)S(=O)(=O)c1ccc2oc(C(=O)N3CCOCC3)c(C)c2c1	14%[38.3 µM]	?	?	-9	6%
O=c1cc[nH]c(=S)[nH]1	9%	nt	-10%	nt	-4%
O=S(=O)(Cc1ccccc1)/C1=C(\N2CCOCC2)CCCCCC1	-18%[38.3 µM]	10	-9%	5	13µM*
Cc1cccc(N(CC(=O)Nc2ccccc2C(F)(F)F)S(=O)(=O)c2ccccc2)c1C	nt	nt	nt	0	nt
Clc1ccccc1-c1nc(/C=N/N2CCOCC2)c2ccccn12	9%	nt	nt	nt	40µM*
